{"source": "the OligoGym collection", "data": [{"target": "OSBPL11", "assay": "pooled miR-30 sensor sort-seq; sequence = guide strand", "conditions": "shRNA", "values": [{"sequence": "TATCTGAAGTCTGCTAACCCAG", "sensor-assay potency score (higher = more potent)": -1.27}, {"sequence": "TTGACTTGGTCTCCTCTGCGAT", "sensor-assay potency score (higher = more potent)": -0.7}, {"sequence": "TACATTCTGCATAAAATCCTGA", "sensor-assay potency score (higher = more potent)": 0.486}, {"sequence": "TTTACCACTTTGGTCTTGCTGC", "sensor-assay potency score (higher = more potent)": -0.424}, {"sequence": "TTCTTTACCACTTTGGTCTTGC", "sensor-assay potency score (higher = more potent)": 0.433}, {"sequence": "AATAGCTTCAGTATGATGCTGT", "sensor-assay potency score (higher = more potent)": 0.478}, {"sequence": "TTTACTTCAGCTGTAACCCGAT", "sensor-assay potency score (higher = more potent)": 0.406}, {"sequence": "TTAAGTCTCTTTGTTGTCCTTC", "sensor-assay potency score (higher = more potent)": 0.3}]}, {"target": "OSBPL2", "assay": "pooled miR-30 sensor sort-seq; sequence = guide strand", "conditions": "shRNA", "values": [{"sequence": "TTGAAGGCGATTGGCATCGTGA", "sensor-assay potency score (higher = more potent)": -0.348}, {"sequence": "TTTTTGTCTTGAATGTGTCCTT", "sensor-assay potency score (higher = more potent)": 0.356}, {"sequence": "TTTAAAATCTCCACTGTCCCAT", "sensor-assay potency score (higher = more potent)": -0.254}, {"sequence": "TAGAATTACATCCTTGATCAGG", "sensor-assay potency score (higher = more potent)": -0.471}, {"sequence": "TTTTGTCTTGAATGTGTCCTTC", "sensor-assay potency score (higher = more potent)": 0.333}, {"sequence": "TTAATTAGAATTACATCCTTGA", "sensor-assay potency score (higher = more potent)": 1.08}, {"sequence": "TTCAGGATGGTCCACACGCTGA", "sensor-assay potency score (higher = more potent)": -1.77}, {"sequence": "TAAATCTGAATCCTAAATCTTC", "sensor-assay potency score (higher = more potent)": -0.577}, {"sequence": "TCTAAGTCAATCATTCCCGTGA", "sensor-assay potency score (higher = more potent)": 0.725}, {"sequence": "TTGAATGTGTCCTTCCACCTTG", "sensor-assay potency score (higher = more potent)": -0.0307}, {"sequence": "TTCTCTCTGCTTCTCCTCCAGC", "sensor-assay potency score (higher = more potent)": -1}, {"sequence": "TTTGTTTTTGTCTTGAATGTGT", "sensor-assay potency score (higher = more potent)": 0.222}]}, {"target": "OSBPL3", "assay": "pooled miR-30 sensor sort-seq; sequence = guide strand", "conditions": "shRNA", "values": [{"sequence": "TAAATCGAGTGTCAGTAGGTGG", "sensor-assay potency score (higher = more potent)": -1.06}, {"sequence": "TTCTTTACAGACATCACTGAGA", "sensor-assay potency score (higher = more potent)": 0.168}, {"sequence": "TCTACTTTCATTAGAAAGCTGA", "sensor-assay potency score (higher = more potent)": -0.307}, {"sequence": "TTCTTGATGACAATCTCTCCAT", "sensor-assay potency score (higher = more potent)": -0.313}, {"sequence": "TTCATCTCTGGAGTTTTCGGAT", "sensor-assay potency score (higher = more potent)": -0.271}, {"sequence": "TTGCTCTCCATACACAGGCAGA", "sensor-assay potency score (higher = more potent)": -1.4}, {"sequence": "TTGGAGATAACAGAACTTCCTG", "sensor-assay potency score (higher = more potent)": 0.0622}, {"sequence": "TGAAGCTATAGTATTGCTCGTA", "sensor-assay potency score (higher = more potent)": -0.222}, {"sequence": "TATAGTATTGCTCGTAGCCTTT", "sensor-assay potency score (higher = more potent)": -1.22}, {"sequence": "TAGAAGAATCTCTTATGCCAGC", "sensor-assay potency score (higher = more potent)": -0.865}, {"sequence": "TACATTCATATAAACAATCAGG", "sensor-assay potency score (higher = more potent)": -0.979}, {"sequence": "TTCTTCTCCGGGACTTCGCTTC", "sensor-assay potency score (higher = more potent)": 0.0582}]}, {"target": "OSR1", "assay": "pooled miR-30 sensor sort-seq; sequence = guide strand", "conditions": "shRNA", "values": [{"sequence": "TTGTAGGACTTGGTGAAGTGGC", "sensor-assay potency score (higher = more potent)": -0.656}, {"sequence": "AATATATCTGTGGTCTCGCAGG", "sensor-assay potency score (higher = more potent)": -1.37}, {"sequence": "ATATCTGTGGTCTCGCAGGTGG", "sensor-assay potency score (higher = more potent)": -0.964}, {"sequence": "TTCTTTTCTGGAGACAGCTTGG", "sensor-assay potency score (higher = more potent)": -0.688}, {"sequence": "TAGGACTTGGTGAAGTGGCGGC", "sensor-assay potency score (higher = more potent)": 0.00529}, {"sequence": "TTTCCCACACTCTTGACACTTG", "sensor-assay potency score (higher = more potent)": -0.209}, {"sequence": "TATATCTGTGGTCTCGCAGGTG", "sensor-assay potency score (higher = more potent)": 0.107}, {"sequence": "TTGAGCGCTGGAACGCTGCCTC", "sensor-assay potency score (higher = more potent)": -0.183}]}]}
